Assay results as given in PubChem BioAssay (Tox21).
Inconclusive results are not listed. The source made the active and inactive calls. Unless noted, the call rests on the fitted dose curve; in most records, active means well fitted curve in the direction sought with a large enough effect in the repeat runs; inconclusive means weak or mixed curves; inactive means no such curve, though single readings can be large; an effect the other way counts as inactive or inconclusive. Non-standard residues stand in square brackets, D forms with d. Residues, ends and D or L forms follow the SMILES beside them. *: point of attachment. Sta = CC(C)C[C@H](N)[C@@H](O)CC(=O)O; Isovaleryl = CC(C)CC(=O)*

Assays:
[1] = target: Peroxisome proliferator-activated receptor delta (Homo sapiens) (UniProt Q03181); assay: qHTS assay to identify small molecule agonists of the peroxisome proliferator-activated receptor delta (PPARd) signaling pathway (AID 743212; calls by dose curve)
Sequence of Peroxisome proliferator-activated receptor delta (Homo sapiens) (Q03181 whole entry, looked up): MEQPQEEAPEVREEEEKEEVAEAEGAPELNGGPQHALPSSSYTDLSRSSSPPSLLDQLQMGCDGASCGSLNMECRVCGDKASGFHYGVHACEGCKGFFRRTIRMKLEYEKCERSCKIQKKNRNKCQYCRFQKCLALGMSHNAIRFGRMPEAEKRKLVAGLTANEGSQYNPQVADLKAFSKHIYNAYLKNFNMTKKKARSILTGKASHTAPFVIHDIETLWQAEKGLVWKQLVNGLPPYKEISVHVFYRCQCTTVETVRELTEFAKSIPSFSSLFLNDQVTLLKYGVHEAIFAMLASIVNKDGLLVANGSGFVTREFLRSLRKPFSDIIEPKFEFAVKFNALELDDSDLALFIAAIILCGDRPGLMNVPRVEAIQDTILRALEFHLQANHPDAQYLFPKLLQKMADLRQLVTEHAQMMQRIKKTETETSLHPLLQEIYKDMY
In short: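 Tox21 library screened in GeneBLAzer PPARd UAS-bla HEK293H cells. After compound treatment at 37 C, a FRET-based beta-lactamase substrate was applied for 2 h and fluorescence recorded.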

[2] = qHTS assay to identify small molecule antagonists of the peroxisome proliferator-activated receptor delta (PPARd) signaling pathway - cell viability counter screen (AID 743213); further: nearly all actives have a fitted effect of over 50% in size
In short: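 HEK293H PPARd UAS-bla cells, 5 h pre-incubation, compound + L165041 300 nM final, 17 h 37 C; B/G FRET substrate 2 h RT; then CellTiter-Glo 30 min RT, luminescence.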

[3] = target: Peroxisome proliferator-activated receptor delta (Homo sapiens) (UniProt Q03181); assay: qHTS assay to identify small molecule antagonists of the peroxisome proliferator-activated receptor delta (PPARd) signaling pathway (AID 743215; active means well fitted inhibition curve with a large enough effect in the signal ratio in the repeat runs, not every such curve was filed as active; the % refers to the signal ratio;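 further: cells stimulated with agonist L165041 at 300 nM final during compound exposure; series mostly up to about 62 µM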)
In short: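 Plated HEK293H PPARd-bla cells rested 5 h at 37 C and 5% CO2. Compound, then agonist L165041 at 300 nM final, was added; 17 h at 37 C followed. Substrate loading, 2 h room temperature, fluorescence measured.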

[4] = qHTS assay to identify small molecule agonists of the farnesoid-X-receptor (FXR) signaling pathway - cell viability counter screen (AID 743218); further: nearly all actives have a fitted effect of over 45% in size
In short: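 Viability of FXR-bla HEK 293T cells is measured by ATP-based CellTiter-Glo luminescence following 16 h compound treatment at 37 C and a prior 2 h room-temperature beta-lactamase substrate step.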

[5] = qHTS assay to identify small molecule antagonists of the farnesoid-X-receptor (FXR) signaling pathway - cell viability counter screen (AID 743221; active means well fitted cell-killing curve with a large enough effect in the repeat runs, not every such curve was filed as active; further: nearly all actives have a fitted effect of over 50% in size)
In short: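 Here viability was scored by luminescence after CellTiter-Glo addition to wells already read for beta-lactamase. Prior treatment: compound plus CDCA (50 uM final), 16 h, 37 C, HEK 293T FXR-bla cells.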

[6] = target: Vitamin D3 receptor (Homo sapiens) (UniProt P11473); assay: qHTS assay to identify small molecule agonists of the vitamin D receptor (VDR) signaling pathway (AID 743222; calls by dose curve)
Sequence of Vitamin D3 receptor (Homo sapiens) (P11473 whole entry, looked up): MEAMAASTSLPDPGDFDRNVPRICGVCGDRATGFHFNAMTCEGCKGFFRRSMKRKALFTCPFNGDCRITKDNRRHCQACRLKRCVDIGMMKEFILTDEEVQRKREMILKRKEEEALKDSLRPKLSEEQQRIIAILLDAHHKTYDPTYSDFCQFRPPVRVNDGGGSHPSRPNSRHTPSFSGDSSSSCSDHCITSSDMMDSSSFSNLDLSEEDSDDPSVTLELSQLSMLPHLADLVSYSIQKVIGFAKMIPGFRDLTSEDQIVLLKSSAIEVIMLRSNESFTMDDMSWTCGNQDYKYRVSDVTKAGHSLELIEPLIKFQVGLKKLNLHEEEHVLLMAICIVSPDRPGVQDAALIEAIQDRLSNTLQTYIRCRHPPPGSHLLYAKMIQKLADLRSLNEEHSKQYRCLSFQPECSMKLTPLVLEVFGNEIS
In short: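 Fluorescence from cleaved LiveBLAzer B/G FRET substrate served as readout. VDR-bla cells had been treated 16 h at 37C with test compounds in DMSO, following a 4 h settling period, and substrate was loaded for 2 h at RT.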

[7] = target: Vitamin D3 receptor (Homo sapiens) (UniProt P11473); assay: qHTS assay to identify small molecule antagonists of the vitamin D receptor (VDR) signaling pathway (AID 743223; active means well fitted inhibition curve with a large enough effect in the signal ratio in the repeat runs, not every such curve was filed as active; the % refers to the signal ratio)
In short: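 Inhibition of agonist-driven VDR signalling is scored in VDR-bla cells: 3 nM final 1alpha,25-dihydroxyvitamin D3 plus compound, 16 h at 37C, then beta-lactamase detection by FRET substrate fluorescence after 2 h.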

[8] = qHTS assay to identify small molecule agonists of the vitamin D receptor (VDR) signaling pathway - cell viability counter screen (AID 743224); further: series mostly up to about 63 µM; nearly all actives have a fitted effect of over 50% in size
In short: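 Compounds were pin-transferred onto VDR-bla cells plated 4 h earlier; following 16 h incubation at 37C, cell viability was quantified by CellTiter-Glo luminescence after 30 min at room temperature.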

[9] = target: Bile acid receptor (Homo sapiens) (UniProt Q96RI1); assay: qHTS assay to identify small molecule antagonists of the farnesoid-X-receptor (FXR) signaling pathway (AID 743217; active means well fitted inhibition curve with a large enough effect in the signal ratio in the repeat runs, not every such curve was filed as active; the % refers to the signal ratio)
Sequence of Bile acid receptor (Homo sapiens) (Q96RI1 whole entry, looked up): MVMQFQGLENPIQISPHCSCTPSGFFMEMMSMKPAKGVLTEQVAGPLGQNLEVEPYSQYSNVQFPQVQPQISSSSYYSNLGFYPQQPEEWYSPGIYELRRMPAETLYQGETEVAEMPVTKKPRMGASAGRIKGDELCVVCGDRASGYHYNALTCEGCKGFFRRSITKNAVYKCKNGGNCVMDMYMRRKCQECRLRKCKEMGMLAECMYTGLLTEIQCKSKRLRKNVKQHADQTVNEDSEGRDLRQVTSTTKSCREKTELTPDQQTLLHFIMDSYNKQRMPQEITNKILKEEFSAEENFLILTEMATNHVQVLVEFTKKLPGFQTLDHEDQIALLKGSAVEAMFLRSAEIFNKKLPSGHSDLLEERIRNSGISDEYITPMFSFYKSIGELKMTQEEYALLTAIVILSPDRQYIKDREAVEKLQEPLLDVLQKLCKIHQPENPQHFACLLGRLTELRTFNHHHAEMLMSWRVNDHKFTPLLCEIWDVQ
In short: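 Screen of the Tox21 10K library in quantitative HTS format using FXR-UAS-bla HEK 293T reporter cells. Agonist chenodeoxycholic acid, 50 uM final, added with compounds; 16 h incubation at 37 °C; beta-lactamase FRET fluorescence measured.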

[10] = target: Bile acid receptor (Homo sapiens) (UniProt Q96RI1); assay: qHTS assay to identify small molecule agonists of the farnesoid-X-receptor (FXR) signaling pathway (AID 743220; active means well fitted activation curve with a large enough effect in the signal ratio in the repeat runs, not every such curve was filed as active; the % refers to the signal ratio)
In short: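 FXR-UAS-bla HEK 293T cells carrying a UAS-driven beta-lactamase reporter were plated for 5 h at 37C/5% CO2, then exposed to DMSO-dissolved Tox21 10K compounds for 16 h at 37C. A LiveBLAzer B/G FRET substrate was loaded for 2 h at room temperature before fluorescence reading.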
On the % scale 0 is the no-effect control and ±100 the full control effect.

CC/C=C\CCCCCCCCCCOC(C)=O
inactive: outcome [1] | outcome [2] | outcome [3] | outcome [4] | outcome [5] | outcome [6] | outcome [7] | outcome [8]

Nc1ccc(C(=O)NCC(=O)O)cc1
inactive: outcome [1] | outcome [2] | outcome [3] | outcome [4] | outcome [5] | outcome [6] | outcome [7] | outcome [8]

CC(C)c1cc(C(C)C)cc(C(C)C)c1
inactive: outcome [1] | outcome [2] | outcome [3] | outcome [4] | outcome [5] | outcome [6] | outcome [7] | outcome [8]

CC(C)(Sc1cc(C(C)(C)C)c(O)c(C(C)(C)C)c1)Sc1cc(C(C)(C)C)c(O)c(C(C)(C)C)c1
inactive: outcome [1] | outcome [2] | outcome [3] | outcome [4] | outcome [5] | outcome [6] | outcome [7] | outcome [8]

CN1C(CCl)Nc2cc(Cl)c(S(N)(=O)=O)cc2S1(=O)=O (centres undefined)
inactive: outcome [1] | outcome [2] | outcome [3] | outcome [4] | outcome [5] | outcome [6] | outcome [7] | outcome [8]

Cc1ccc(Br)cc1
inactive: outcome [1] | outcome [2] | outcome [3] | outcome [4] | outcome [5] | outcome [6] | outcome [7] | outcome [8]

NNC(=O)OCc1ccccc1
inactive: outcome [1] | outcome [2] | outcome [3] | outcome [4] | outcome [5] | outcome [6] | outcome [7] | outcome [8]

CC(C)CC(=O)N[C@H](C(=O)N[C@H](C(=O)N[C@@H](CC(C)C)[C@@H](O)CC(=O)N[C@@H](C)C(=O)N[C@@H](CC(C)C)[C@@H](O)CC(=O)O)C(C)C)C(C)C (Isovaleryl-VV[Sta]A[Sta]-OH)
inactive: outcome [1] | outcome [2] | outcome [3] | outcome [4] | outcome [5] | outcome [6] | outcome [7] | outcome [8]

COC(=O)/C=C(\C)CCC=C(C)C
inactive: outcome [1] | outcome [2] | outcome [3] | outcome [4] | outcome [5] | outcome [6] | outcome [7]

C=COCCCCO
inactive: outcome [1] | outcome [2] | outcome [3] | outcome [4] | outcome [5] | outcome [8]

CCCCS
inactive: outcome [1] | outcome [2] | outcome [3] | outcome [4] | outcome [5] | outcome [6] | outcome [7] | outcome [8]

CCO/C=C1\N=C(c2ccccc2)OC1=O
inactive: outcome [1] | outcome [2] | outcome [3] | outcome [4] | outcome [5] | outcome [8]

COC(=O)C(c1ccccc1Cl)N1CCc2sccc2C1 (centres undefined)
inactive: outcome [1] | outcome [2] | outcome [3] | outcome [4] | outcome [5] | outcome [6] | outcome [7] | outcome [8]

Clc1ccc2c(c1)Nc1ccccc1S2
inactive: outcome [1] | outcome [2] | outcome [3] | outcome [4] | outcome [5] | outcome [7] | outcome [8]

CN(C)CCc1c[nH]c2ccc(CS(=O)(=O)N3CCCC3)cc12
inactive: outcome [1] | outcome [2] | outcome [3] | outcome [4] | outcome [5] | outcome [6] | outcome [7] | outcome [8]

CCCOc1ccc(C(=O)OCCN(CC)CC)cc1N
inactive: outcome [1] | outcome [2] | outcome [3] | outcome [4] | outcome [5] | outcome [6] | outcome [7] | outcome [8]

N#Cc1cc(NC(=O)C(=O)O)c(Cl)c(NC(=O)C(=O)O)c1
inactive: outcome [1] | outcome [2] | outcome [3] | outcome [4] | outcome [5] | outcome [6] | outcome [7] | outcome [8]

C=CCON/C(CCC)=C1\C(=O)CC(C)(C)C(C(=O)OC)=C1O
inactive: outcome [1] | outcome [2] | outcome [3] | outcome [4] | outcome [5] | outcome [6] | outcome [7] | outcome [8]

CCCC(=O)CC
inactive: outcome [1] | outcome [2] | outcome [3] | outcome [4] | outcome [5] | outcome [6] | outcome [7] | outcome [8]

COC(=O)c1c(C)cc(O)c(C)c1O
inactive: outcome [1] | outcome [2] | outcome [3] | outcome [4] | outcome [5] | outcome [6] | outcome [7] | outcome [8]

C[C@@H]1NC(=O)[C@@H](N)CNC(=O)[C@H](C2CCNC(N)=N2)NC(=O)/C(=C/NC(N)=O)NC(=O)[C@H](CNC(=O)C[C@@H](N)CCCN)NC1=O (some centres undefined)
inactive: activation [1] 1.73% [at 0.55 µM] | viability change, negative = cytotoxic [2] 5.77% [at 0.575 µM] | ratio activity, negative = inhibition [3] 1.43% [at 0.575 µM] | viability change, negative = cytotoxic [4] -0.66% [at 0.55 µM] | activity change, negative = cytotoxicity [5] 2.18% [at 0.55 µM] | activation [6] 3.13% [at 0.554 µM] | activity change, negative = inhibition [7] 8.64% [at 0.628 µM] | activity change, negative = cytotoxicity [8] -2.65% [at 0.55 µM]

NC(=O)CC[C@@H](N)C(=O)O
inactive: outcome [1] | outcome [2] | outcome [3] | outcome [4] | outcome [5] | outcome [7] | outcome [8]

CCCCCCCCCCCC(C)=O
inactive: outcome [1] | outcome [2] | outcome [9] | outcome [4] | outcome [10] | outcome [5] | outcome [6] | outcome [8]

CCCCCCCC(=O)N(C)C
inactive: outcome [1] | outcome [2] | outcome [3] | outcome [5] | outcome [6] | outcome [7] | outcome [8]

CC(=O)Nc1ccc(S(=O)(=O)Nc2cc(C)on2)cc1
inactive: outcome [1] | outcome [2] | outcome [9] | outcome [10] | outcome [5] | outcome [6] | outcome [7] | outcome [8]

CC(C)C[P+](C)(CC(C)C)CC(C)C
inactive: outcome [1] | outcome [2] | outcome [3] | outcome [10] | outcome [5] | outcome [6] | outcome [7] | outcome [8]

CCCCCCCOC(C)=O
inactive: outcome [1] | outcome [2] | outcome [3] | outcome [5] | outcome [6] | outcome [8]

CCCCCCCCCCCCCC(=O)OCC
inactive: outcome [1] | outcome [2] | outcome [5] | outcome [6] | outcome [7] | outcome [8]

NNC(=O)CCCCC(=O)NN
inactive: outcome [1] | outcome [2] | outcome [9] | outcome [10] | outcome [6] | outcome [7] | outcome [8]

C=C(C)C(=O)OCCCC
inactive: outcome [1] | outcome [2] | outcome [3] | outcome [5] | outcome [8]
